Measurements from the supplement of paper PMC9492666.
Counter-ions that a name gives are not always drawn.
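Note: viability read out with the CCK-8 kit in 96-well plates, screening a set of 303 compounds acting on lipid metabolism targets.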

What follows are molecules tested on HCC1937 (assay: relative cell viability, compound alone, vs DMSO (fraction of DMSO control); higher = less growth inhibition). Conditions: 72 h.
Molecule `COc1ccc(CN2CCNCC2)c(OC)c1OC` [Trimetazidine dihydrochloride] has a relative cell viability of 1.09.
`C[C@@H]1C(=O)O[C@H]2[C@H](O)[C@@]34O[C@@H]5OC(=O)[C@H](O)[C@@]56[C@H](C(C)(C)C)[C@H](O)C(OC3=O)[C@]64[C@@]12O` (stereo not given in full) [Ginkgolide C] gave a relative cell viability of 1.15.
For `O=C(NCCN1CCC2(CC1)C(=O)NCN2c1ccccc1)c1ccc2ccccc2c1`, the relative cell viability was 0.491.
`C/C=C/c1cc(OC)c(OC)cc1OC` [alpha-Asarone] was tested, and the relative cell viability was 0.855.
`O=C(CBr)c1ccc(O)cc1` [PTP Inhibitor I] gave a relative cell viability of 1.17.
Work on `CC(C)=CCC[C@](C)(O)[C@H]1CC[C@]2(C)[C@@H]1[C@H](O)C[C@@H]1[C@@]3(C)CC[C@H](O)C(C)(C)[C@@H]3[C@@H](O[C@@H]3O[C@H](CO)[C@@H](O)[C@H](O)[C@H]3O)C[C@]12C` [Ginsenoside Rh1] yielded a relative cell viability of 1.09.
Molecule `O=C1C=CC[C@@H]2[C@H]3CCCN4CCC[C@@H](CN12)[C@@H]34` [Sophocarpine] has a relative cell viability of 0.762.
With `C[C@]12CC[C@@H](O)C[C@@H]1CC[C@@H]1[C@@H]2CC[C@]2(C)C(=O)CC[C@@H]12` [Androsterone] the relative cell viability was 1.33.
Molecule `NNC(=O)c1nn(Cc2ccc(Cl)cc2Cl)c2ccccc12` [Adjudin] has a relative cell viability of 0.767.
For `O=C(Oc1ccc([N+](=O)[O-])cc1)N1CCN(Cc2cccc(Oc3ccccc3)c2)CC1`, the relative cell viability was 0.79.
Work on `Cc1cc(SCc2sc(-c3ccc(C(F)(F)F)c(F)c3)nc2C)ccc1OCC(=O)O` yielded a relative cell viability of 1.21.
`CCC1=N[C@H]2C[C@@]3(C(=O)N(OC)c4ccccc43)[C@H]3CC1[C@@H]2CO3` [Humantenmine] gave a relative cell viability of 0.922.
For `C[C@@]12C[C@@H](c3ccoc3)OC(=O)[C@@H]1CC[C@]1(C)[C@H]2[C@@H]2C=C[C@@]1(O)C(=O)O2` [Columbin], the relative cell viability was 0.968.
With `CCc1c(C(=O)C(N)=O)c2c(OCC(=O)O)cccc2n1Cc1ccccc1` [Varespladib] the relative cell viability was 0.797.
Molecule `O=C(Oc1ccc([N+](=O)[O-])cc1)N1CCC(C(O)(c2ccc3c(c2)OCO3)c2ccc3c(c2)OCO3)CC1` has a relative cell viability of 0.911.

Each molecule was assayed on MDA-MB-231 in the same assay as above. Conditions: 72 h.
For `COc1ccc(CN2CCNCC2)c(OC)c1OC` [Trimetazidine dihydrochloride], the relative cell viability was 0.823.
For `C[C@@H]1C(=O)O[C@H]2[C@H](O)[C@@]34O[C@@H]5OC(=O)[C@H](O)[C@@]56[C@H](C(C)(C)C)[C@H](O)C(OC3=O)[C@]64[C@@]12O` (stereo not given in full) [Ginkgolide C], the relative cell viability was 1.08.
Molecule `O=C(NCCN1CCC2(CC1)C(=O)NCN2c1ccccc1)c1ccc2ccccc2c1` has a relative cell viability of 0.689.
`C/C=C/c1cc(OC)c(OC)cc1OC` [alpha-Asarone] was tested, and the relative cell viability was 0.976.
For `O=C(CBr)c1ccc(O)cc1` [PTP Inhibitor I], the relative cell viability was 0.937.
In the case of `CC(C)=CCC[C@](C)(O)[C@H]1CC[C@]2(C)[C@@H]1[C@H](O)C[C@@H]1[C@@]3(C)CC[C@H](O)C(C)(C)[C@@H]3[C@@H](O[C@@H]3O[C@H](CO)[C@@H](O)[C@H](O)[C@H]3O)C[C@]12C` [Ginsenoside Rh1], the relative cell viability was 1.03.
Molecule `O=C1C=CC[C@@H]2[C@H]3CCCN4CCC[C@@H](CN12)[C@@H]34` [Sophocarpine] has a relative cell viability of 0.906.
Work on `C[C@]12CC[C@@H](O)C[C@@H]1CC[C@@H]1[C@@H]2CC[C@]2(C)C(=O)CC[C@@H]12` [Androsterone] yielded a relative cell viability of 1.08.
With `NNC(=O)c1nn(Cc2ccc(Cl)cc2Cl)c2ccccc12` [Adjudin] the relative cell viability was 0.757.
`O=C(Oc1ccc([N+](=O)[O-])cc1)N1CCN(Cc2cccc(Oc3ccccc3)c2)CC1` showed a relative cell viability of 0.782.
`Cc1cc(SCc2sc(-c3ccc(C(F)(F)F)c(F)c3)nc2C)ccc1OCC(=O)O` gave a relative cell viability of 0.892.
Work on `CCC1=N[C@H]2C[C@@]3(C(=O)N(OC)c4ccccc43)[C@H]3CC1[C@@H]2CO3` [Humantenmine] yielded a relative cell viability of 0.978.
In the case of `C[C@@]12C[C@@H](c3ccoc3)OC(=O)[C@@H]1CC[C@]1(C)[C@H]2[C@@H]2C=C[C@@]1(O)C(=O)O2` [Columbin], the relative cell viability was 1.06.
`CCc1c(C(=O)C(N)=O)c2c(OCC(=O)O)cccc2n1Cc1ccccc1` [Varespladib] was tested, and the relative cell viability was 0.842.
In the case of `O=C(Oc1ccc([N+](=O)[O-])cc1)N1CCC(C(O)(c2ccc3c(c2)OCO3)c2ccc3c(c2)OCO3)CC1`, the relative cell viability was 0.901.
